{"source": "PubChem BioAssay (NCI)", "note": "The panel holds about 79,000 compounds, 15% with a hit somewhere; the sample as a whole holds those more often. A number with no mark means an inactive call. The source made the active and inactive calls. No stated cut-off is given here; in the data, active means growth inhibition above about 70%; inactive means the rest.", "data": [{"assay": "NCI Yeast Anticancer Drug Screen. Data for the mlh1 rad18 strain (AID 175)", "conditions": "S. cerevisiae mlh1 rad18 strain growth inhibition; at 50.0 µM (retest, dose inferred, filed as 5.0); hits give high values", "in_short": "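Test agents were incubated with a yeast strain of defined genotype (DNA damage repair defect). Inhibition of growth was derived by comparison with vehicle-exposed cultures.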", "values": [{"smiles": "C1=NC2c3ccccc3Cc3cccc1c32", "note": "(centres undefined)", "growth inhibition": "97% (active)"}, {"smiles": "COc1ccc2c(c1)CN([C@@H](C)[C@H]1CC[C@H]3[C@@H]4CC[C@H]5C[C@@H](O)CC[C@]5(C)[C@H]4CC[C@]13C)CO2", "growth inhibition": "99% (active)"}, {"smiles": "Cc1c(N)nc(C(CC(N)=O)NCC(N)C(N)=O)nc1C(=O)NC(C(=O)NC(C)C(O)C(C)C(=O)NC(C(=O)NCCc1nc(-c2nc(C(=O)NCCCNCCCc3ccccn3)cs2)cs1)C(C)O)C(OC1OC(CO)C(O)C(O)C1OC1OC(CO)C(O)C(OC(N)=O)C1O)c1cnc[nH]1", "note": "(centres undefined)", "growth inhibition": "99% (active)"}, {"smiles": "COc1cc2c(cc1O)-c1c(cnn1-c1ccccc1)CCC2", "growth inhibition": "92% (active)"}, {"smiles": "CN(C)CC(CN(C)C)C(=O)c1ccc(Oc2ccc(Cl)cc2)cc1", "growth inhibition": "98% (active)"}, {"smiles": "N#CCCN(CCC#N)Cc1c(O)c(O)c(CN(CCC#N)CCC#N)c2ccccc12", "growth inhibition": "25%"}, {"smiles": "Cc1cc2c(c([N+](=O)[O-])c1C)C(=O)C(Br)=C(N)C2=O", "growth inhibition": "99% (active)"}, {"smiles": "O=C(O)CSC(=S)N1CCCC1", "growth inhibition": "8%"}, {"smiles": "CNC1=C2NC(=O)/C(C)=C\\C=C\\C(C)C(O)C(C)C(O)C(C)C(OC(C)=O)C(C)C(OC)/C=C/OC3(C)Oc4c(C)c(O)c(c(c4C3=O)C1=O)C2=O", "note": "(centres undefined)", "growth inhibition": "64%"}, {"smiles": "O=c1c(Cl)nsnc1Cl", "growth inhibition": "100% (active)"}, {"smiles": "CC(NC(=O)OCc1ccccc1)C(=O)NNc1ccccc1Cl", "note": "(centres undefined)", "growth inhibition": "99% (active)"}, {"smiles": "O=C(OCc1ccccc1CN1CCOCC1)c1cccc(Br)c1", "growth inhibition": "40%"}, {"smiles": "OC(COc1ccc(Cl)cc1)COc1ccc(Cl)cc1", "growth inhibition": "93% (active)"}, {"smiles": "Cc1c(-c2ccc(C(=N)N)cc2)oc(-c2ccc(C(=N)N)cc2)c1C", "growth inhibition": "97% (active)"}]}]}
